Measurements taken from PubChem BioAssay (EPA / NIEHS).
Records with an inconclusive call do not appear. The source made the active and inactive calls. Rule for the calls, unless noted: active = hit-call score of the fitted dose curve at least 0.9, where 1 is the maximum; inconclusive = response in the unintended direction; inactive = score below 0.9.

Experiments:
[1] = ATG_TCF_b_cat_CIS: Attagene CIS-FACTORIAL HepG2 Assay for human T-Cell-Factor with beta-catenin (TCF/b-cat) (AID 2282965; active = hit-call score of the fitted dose curve at least 0.9, where 1 is the maximum; inactive = score below 0.9); conditions: HepG2 TCF/beta-catenin cis-reporter transcription, actives raise or lower the signal
Method in brief: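 Endogenous transcription factor activity is captured through cis-promoter reporter constructs transiently introduced into human HepG2 liver cells. Induced reporter mRNA is measured after 24 h and fitted bidirectionally relative to DMSO.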

[2] = ATG_TAL_CIS: Attagene CIS-FACTORIAL HepG2 Assay for human TAL Basal Promoter (AID 2282966; active = hit-call score of the fitted dose curve at least 0.9, where 1 is the maximum; inactive = score below 0.9;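 note: background control endpoint measuring basal TAL promoter reporter mRNA not a specific factor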); conditions: HepG2 Attagene cis-factorial TAL promoter reporter; actives raise or lower the signal
Method in brief: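 Readout: reporter mRNA, fluorescence by CE. System: HepG2, transient multi-reporter transfection, endogenous TF activity. Exposure: 24 h. Analysis: bidirectional, DMSO-normalized; background control.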

[3] = ATG_TGFb_CIS: Attagene CIS-FACTORIAL HepG2 Assay for human Transforming Growth Factor (TGF) (AID 2282967; active = hit-call score of the fitted dose curve at least 0.9, where 1 is the maximum; inactive = score below 0.9); conditions: HepG2 Attagene CIS TGFb reporter, mRNA transcription; actives raise or lower the signal
Method in brief: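 Liver HepG2 line, cis-factorial reporter panel, 24 h dosing. Quantitation: RT-PCR products labeled with 6-FAM, cut with HpaI, resolved by capillary electrophoresis; DMSO-referenced bidirectional analysis.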

[4] = ATG_VDRE_CIS: Attagene CIS-FACTORIAL HepG2 Assay for human Vitamin D Receptor Element (VDRE) (AID 2282968; active = hit-call score of the fitted dose curve at least 0.9, where 1 is the maximum; inactive = score below 0.9); conditions: HepG2 VDRE cis-reporter transcription, actives raise or lower the signal
Method in brief: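 In transiently transfected HepG2 liver cells, gain or loss of reporter mRNA after 24 h exposure is scored relative to DMSO, using fluorescence detection by capillary electrophoresis of RT-PCR products.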

[5] = target: Estrogen receptor (Homo sapiens) (UniProt P03372); experiment: ATG_ERa_TRANS: Attagene TRANS-FACTORIAL HepG2 Assay for human Estrogen Receptor alpha (ERa) (AID 2282970); conditions: HepG2 Attagene TRANS ERa GAL4 reporter, mRNA
Method in brief: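 Transactivation via ERa-Gal4 chimera in HepG2; 24 hour incubation; reporter mRNA detected by fluorescence RT-PCR and capillary electrophoresis.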

[6] = target: Steroid hormone receptor ERR1 (Homo sapiens) (UniProt P11474); experiment: ATG_ERRa_TRANS: Attagene TRANS-FACTORIAL HepG2 Assay for human Estrogen-Related Receptor alpha (ERRa) (AID 2282971); conditions: HepG2 Attagene TRANS reporter, ERRa transactivation
Method in brief: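 HepG2 cells were transiently transfected with multiple GAL4-UAS reporter units, then dosed with compound for 24 h. Total RNA was reverse-transcribed, reporter cDNA PCR-amplified and fluorescently labelled, and fragments resolved by capillary electrophoresis; induction was compared with DMSO.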

[7] = target: X-box-binding protein 1 (Homo sapiens) (UniProt P17861); experiment: ATG_Xbp1_CIS: Attagene CIS-FACTORIAL HepG2 Assay for human X-box Binding Protein 1 (XBP1) (AID 2282972; active = hit-call score of the fitted dose curve at least 0.9, where 1 is the maximum; inactive = score below 0.9); conditions: HepG2 XBP1 cis-element reporter, Attagene multiplex; actives raise or lower the signal
Method in brief: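 Fluorescence-labelled cDNA fragments from reporter transcripts, separated by capillary electrophoresis, give the signal. Source: HepG2 cells transfected with promoter-driven reporter units, harvested 24 h post-dose. DMSO served as reference for bidirectional curve fitting.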

[8] = ATG_GAL4_TRANS: Attagene TRANS-FACTORIAL HepG2 Assay for GAL4 (Internal Marker) (AID 2282976); conditions: HepG2 Attagene TRANS GAL4 internal marker reporter
Method in brief: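 Fluorescence from capillary electrophoresis of labelled RT-PCR products quantifies reporter mRNA induction after 24 h dosing of HepG2 cells carrying transfected GAL4-UAS reporter transcription units. Vehicle DMSO serves as baseline.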

[9] = target: Oxysterols receptor LXR-beta (Homo sapiens) (UniProt P55055); experiment: ATG_LXRb_TRANS: Attagene TRANS-FACTORIAL HepG2 Assay for human Liver X Receptor beta (LXRb) (AID 2282981); conditions: HepG2 Attagene TRANS GAL4-LXRb reporter, mRNA
Method in brief: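 Cells: HepG2, transiently transfected with GAL4-UAS reporter units plus LXRb-Gal4 fusion. Treatment: 24 h. Detection: reporter mRNA by RT-PCR, 6-FAM labelling, HpaI digestion, capillary electrophoresis.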

[10] = ATG_M_06_TRANS: Attagene TRANS-FACTORIAL HepG2 Assay for M06 Transcription Factor (Internal Marker) (AID 2282983); conditions: HepG2 Attagene TRANS M06 internal marker reporter;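 note: reporter transcript level by RT-PCR then capillary electrophoresis fluorescence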
Method in brief: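 Measured by capillary electrophoresis of fluorescently labelled RT-PCR products, this endpoint reflects reporter mRNA in HepG2 cells harbouring exogenous NR-GAL4 reporter constructs after 24 h exposure, with DMSO as baseline.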

[11] = target: Transcriptional activator Myb (Homo sapiens) (UniProt P10242); experiment: ATG_Myb_CIS: Attagene CIS-FACTORIAL HepG2 Assay for human Myeloblastosis (Myb) Proto-Oncogene Transcription Factor (AID 2282986; active = hit-call score of the fitted dose curve at least 0.9, where 1 is the maximum; inactive = score below 0.9); conditions: HepG2 Attagene CIS-FACTORIAL Myb reporter transcription; actives raise or lower the signal
Method in brief: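 Reporter mRNA is quantified by RT-PCR and capillary electrophoresis 24 h after dosing HepG2 cells transfected with cis-regulated reporter units, which track endogenous transcription factor activity. Gain and loss of signal are fitted versus DMSO baseline.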

[12] = ATG_M_19_TRANS: Attagene TRANS-FACTORIAL HepG2 Assay for M19 Transcription Factor (Internal Marker) (AID 2282974); conditions: HepG2 Attagene TRANS-FACTORIAL M19 internal marker reporter
Method in brief: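 Background-control readout: after 24 h chemical exposure of transfected HepG2 carrying GAL4-driven reporter units, RNA was reverse-transcribed, amplified, fluorescently labeled and sized by capillary electrophoresis; gain-of-signal fit against DMSO.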

[13] = target: Glucocorticoid receptor (Homo sapiens) (UniProt P04150); experiment: ATG_GR_TRANS: Attagene TRANS-FACTORIAL HepG2 Assay for human Glucocorticoid Receptor (GR) (AID 2282978); conditions: HepG2 Attagene TRANS GR reporter, mRNA transcription;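 note: activators score as hits since higher reporter transcript over DMSO is fitted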
Method in brief: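 Readout is reporter transcript from a chimeric GR-Gal4 acting on GAL4-UAS in transfected human HepG2 liver cells after 24 h exposure, quantified by RT-PCR and capillary electrophoresis. Activation fitted upward against DMSO.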

[14] = target: Hepatocyte nuclear factor 4-alpha (Homo sapiens) (UniProt P41235); experiment: ATG_HNF4a_TRANS: Attagene TRANS-FACTORIAL HepG2 Assay for human Hepatocyte Nuclear Factor 4 alpha (HNF4a) (AID 2282982); conditions: HepG2 HNF4a transactivation reporter, mRNA readout
Method in brief: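 Transfected HepG2 reporter cells are dosed for 24 h; reporter RNA is reverse-transcribed, amplified, fluorescently labelled and HpaI-digested before CE sizing. Positive-direction fit against DMSO.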

[15] = ATG_M_32_TRANS: Attagene TRANS-FACTORIAL HepG2 Assay for M32 Transcription Factor (Internal Marker) (AID 2282984); conditions: HepG2 Attagene TRANS M32 internal marker reporter;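 note: transcript level of a background control reporter unit measured by RT-PCR and capillary electrophoresis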
Method in brief: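 Using transiently transfected HepG2 cells exposed to test chemicals for 24 h, reporter transcripts are converted to labelled cDNA fragments and quantified by capillary electrophoresis. DMSO defines the activity baseline.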

[16] = target: Bile acid receptor (Homo sapiens) (UniProt Q96RI1); experiment: ATG_FXR_TRANS: Attagene TRANS-FACTORIAL HepG2 Assay for Farnesoid X Receptor (FXR) (AID 2282979); conditions: HepG2 Attagene TRANS FXR-GAL4 reporter transcription;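 note: hits raise reporter mRNA above DMSO so AC50 marks FXR activation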
Method in brief: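 Chimeric FXR-GAL4 activity in transiently transfected human HepG2 liver cells is scored as induction of reporter mRNA after 24 h of dosing. Detection uses RT-PCR with fluorescent labelling and capillary electrophoresis, with DMSO serving as baseline.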

[17] = target: Oxysterols receptor LXR-alpha (Homo sapiens) (UniProt Q13133); experiment: ATG_LXRa_TRANS: Attagene TRANS-FACTORIAL HepG2 Assay for human Liver X Receptor alpha (LXRa) (AID 2282980); conditions: HepG2 Attagene TRANS reporter, LXRa transactivation
Method in brief: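 Transient HepG2 transfectants, 24 h dosing, RT-PCR/CE mRNA reporter quantitation; gain-of-signal vs DMSO.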

[18] = target: Nuclear receptor subfamily 4 group A member 2 (Homo sapiens) (UniProt P43354); experiment: ATG_NURR1_TRANS: Attagene TRANS-FACTORIAL HepG2 Assay for human Nuclear Receptor Related Protein 1 (NURR1) (AID 2282985); conditions: HepG2 Attagene TRANS reporter, mRNA readout
Method in brief: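 Cells: HepG2, transiently transfected. Exposure: 24 h. Detection: fluorescence of labelled RT-PCR products separated by capillary electrophoresis; upward fit versus DMSO.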

Measured: AC50

Sequence of Glucocorticoid receptor (Homo sapiens) (P04150 whole entry, looked up, the tested form may be a part): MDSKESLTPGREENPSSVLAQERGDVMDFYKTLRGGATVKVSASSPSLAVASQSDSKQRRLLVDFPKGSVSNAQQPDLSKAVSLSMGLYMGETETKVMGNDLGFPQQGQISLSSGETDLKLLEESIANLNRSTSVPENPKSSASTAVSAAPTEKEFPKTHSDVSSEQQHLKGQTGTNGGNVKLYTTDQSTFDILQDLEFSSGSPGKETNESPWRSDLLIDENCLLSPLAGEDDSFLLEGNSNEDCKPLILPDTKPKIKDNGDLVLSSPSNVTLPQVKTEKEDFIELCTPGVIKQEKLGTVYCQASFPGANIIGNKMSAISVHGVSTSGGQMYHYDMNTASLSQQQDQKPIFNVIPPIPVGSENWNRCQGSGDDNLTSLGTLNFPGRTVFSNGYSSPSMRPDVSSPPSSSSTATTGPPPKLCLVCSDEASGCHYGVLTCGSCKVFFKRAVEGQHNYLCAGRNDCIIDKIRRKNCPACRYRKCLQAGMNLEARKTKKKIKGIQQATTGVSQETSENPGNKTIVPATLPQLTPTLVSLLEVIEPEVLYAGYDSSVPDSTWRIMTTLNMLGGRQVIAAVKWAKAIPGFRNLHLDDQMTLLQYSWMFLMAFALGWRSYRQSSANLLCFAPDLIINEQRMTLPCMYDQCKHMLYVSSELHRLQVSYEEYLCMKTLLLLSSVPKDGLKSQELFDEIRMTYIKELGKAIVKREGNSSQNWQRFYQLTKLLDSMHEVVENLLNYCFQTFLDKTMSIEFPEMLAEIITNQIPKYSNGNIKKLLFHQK
Sequence of Bile acid receptor (Homo sapiens) (Q96RI1 whole entry, looked up, the tested form may be a part): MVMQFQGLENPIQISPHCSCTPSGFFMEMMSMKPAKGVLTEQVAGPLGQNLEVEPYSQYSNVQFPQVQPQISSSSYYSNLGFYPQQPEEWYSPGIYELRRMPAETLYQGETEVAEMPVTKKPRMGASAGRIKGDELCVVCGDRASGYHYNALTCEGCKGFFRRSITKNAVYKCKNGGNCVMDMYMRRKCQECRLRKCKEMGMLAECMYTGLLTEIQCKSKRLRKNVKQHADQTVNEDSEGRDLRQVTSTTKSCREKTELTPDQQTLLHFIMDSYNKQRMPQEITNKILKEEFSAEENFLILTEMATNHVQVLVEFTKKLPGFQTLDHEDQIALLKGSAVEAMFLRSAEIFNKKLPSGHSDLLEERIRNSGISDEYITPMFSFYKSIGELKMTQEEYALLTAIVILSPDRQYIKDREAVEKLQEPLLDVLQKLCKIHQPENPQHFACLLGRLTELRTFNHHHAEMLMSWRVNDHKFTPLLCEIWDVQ
Sequence of Estrogen receptor (Homo sapiens) (P03372 whole entry, looked up, the tested form may be a part): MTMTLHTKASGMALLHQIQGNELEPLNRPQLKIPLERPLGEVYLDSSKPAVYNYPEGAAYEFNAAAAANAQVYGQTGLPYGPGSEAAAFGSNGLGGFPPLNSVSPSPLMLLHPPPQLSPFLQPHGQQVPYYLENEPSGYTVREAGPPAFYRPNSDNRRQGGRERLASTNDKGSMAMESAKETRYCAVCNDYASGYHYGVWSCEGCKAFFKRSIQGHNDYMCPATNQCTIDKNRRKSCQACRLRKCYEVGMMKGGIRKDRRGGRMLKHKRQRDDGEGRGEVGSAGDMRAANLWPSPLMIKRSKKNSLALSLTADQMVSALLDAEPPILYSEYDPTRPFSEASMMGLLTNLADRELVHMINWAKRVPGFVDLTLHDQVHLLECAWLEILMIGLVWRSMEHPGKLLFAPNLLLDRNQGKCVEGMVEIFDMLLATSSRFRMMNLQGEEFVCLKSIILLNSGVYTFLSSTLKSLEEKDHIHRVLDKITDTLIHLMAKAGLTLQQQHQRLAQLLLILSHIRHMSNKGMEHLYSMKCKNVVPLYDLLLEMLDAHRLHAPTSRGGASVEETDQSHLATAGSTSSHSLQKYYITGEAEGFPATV
Sequence of Oxysterols receptor LXR-beta (Homo sapiens) (P55055 whole entry, looked up, the tested form may be a part): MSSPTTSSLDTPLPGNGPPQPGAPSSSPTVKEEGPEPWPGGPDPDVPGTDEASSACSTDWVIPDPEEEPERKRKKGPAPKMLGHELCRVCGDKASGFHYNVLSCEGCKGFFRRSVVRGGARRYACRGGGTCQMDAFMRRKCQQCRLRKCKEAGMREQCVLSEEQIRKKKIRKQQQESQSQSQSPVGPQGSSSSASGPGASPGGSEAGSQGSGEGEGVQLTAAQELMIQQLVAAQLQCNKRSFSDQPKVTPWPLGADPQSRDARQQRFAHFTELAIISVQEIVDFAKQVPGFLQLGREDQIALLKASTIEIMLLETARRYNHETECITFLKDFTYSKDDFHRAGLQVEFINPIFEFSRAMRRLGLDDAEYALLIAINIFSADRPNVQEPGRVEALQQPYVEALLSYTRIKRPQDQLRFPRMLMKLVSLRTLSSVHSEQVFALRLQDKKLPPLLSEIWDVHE
Sequence of Transcriptional activator Myb (Homo sapiens) (P10242 whole entry, looked up): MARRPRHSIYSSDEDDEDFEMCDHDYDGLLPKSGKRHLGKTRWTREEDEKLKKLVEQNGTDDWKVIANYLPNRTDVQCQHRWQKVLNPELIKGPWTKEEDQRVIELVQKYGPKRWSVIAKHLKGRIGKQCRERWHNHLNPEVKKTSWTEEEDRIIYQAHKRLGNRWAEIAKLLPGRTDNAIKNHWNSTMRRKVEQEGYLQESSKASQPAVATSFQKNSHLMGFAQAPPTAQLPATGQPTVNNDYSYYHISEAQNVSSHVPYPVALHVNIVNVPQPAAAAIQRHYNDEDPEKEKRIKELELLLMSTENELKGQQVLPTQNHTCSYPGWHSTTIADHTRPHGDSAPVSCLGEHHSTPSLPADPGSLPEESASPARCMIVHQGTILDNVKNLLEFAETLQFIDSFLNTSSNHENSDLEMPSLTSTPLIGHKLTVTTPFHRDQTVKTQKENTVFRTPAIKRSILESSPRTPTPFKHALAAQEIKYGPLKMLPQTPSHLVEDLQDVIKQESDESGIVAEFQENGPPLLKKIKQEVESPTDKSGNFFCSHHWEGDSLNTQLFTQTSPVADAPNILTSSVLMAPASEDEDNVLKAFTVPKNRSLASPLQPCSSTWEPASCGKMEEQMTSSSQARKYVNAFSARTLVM
Sequence of X-box-binding protein 1 (Homo sapiens) (P17861 whole entry, looked up, the tested form may be a part): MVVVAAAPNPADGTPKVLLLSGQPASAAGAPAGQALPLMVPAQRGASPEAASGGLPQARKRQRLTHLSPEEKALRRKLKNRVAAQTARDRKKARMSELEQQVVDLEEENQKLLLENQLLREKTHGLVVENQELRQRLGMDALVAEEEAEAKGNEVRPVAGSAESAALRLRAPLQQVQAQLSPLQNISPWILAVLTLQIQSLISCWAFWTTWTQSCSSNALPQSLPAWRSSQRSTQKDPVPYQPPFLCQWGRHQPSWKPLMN
Sequence of Oxysterols receptor LXR-alpha (Homo sapiens) (Q13133 whole entry, looked up): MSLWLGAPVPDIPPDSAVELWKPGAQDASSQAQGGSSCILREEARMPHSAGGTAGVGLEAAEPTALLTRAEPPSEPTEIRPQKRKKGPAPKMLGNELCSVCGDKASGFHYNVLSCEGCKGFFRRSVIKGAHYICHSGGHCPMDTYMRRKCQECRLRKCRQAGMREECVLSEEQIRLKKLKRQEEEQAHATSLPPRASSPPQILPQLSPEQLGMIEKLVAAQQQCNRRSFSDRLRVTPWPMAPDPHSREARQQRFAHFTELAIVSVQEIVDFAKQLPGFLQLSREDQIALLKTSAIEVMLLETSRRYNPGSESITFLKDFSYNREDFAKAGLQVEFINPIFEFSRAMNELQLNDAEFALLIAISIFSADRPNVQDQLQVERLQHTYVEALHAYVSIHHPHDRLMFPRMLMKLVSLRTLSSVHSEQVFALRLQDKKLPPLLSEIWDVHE
Sequence of Hepatocyte nuclear factor 4-alpha (Homo sapiens) (P41235 whole entry, looked up): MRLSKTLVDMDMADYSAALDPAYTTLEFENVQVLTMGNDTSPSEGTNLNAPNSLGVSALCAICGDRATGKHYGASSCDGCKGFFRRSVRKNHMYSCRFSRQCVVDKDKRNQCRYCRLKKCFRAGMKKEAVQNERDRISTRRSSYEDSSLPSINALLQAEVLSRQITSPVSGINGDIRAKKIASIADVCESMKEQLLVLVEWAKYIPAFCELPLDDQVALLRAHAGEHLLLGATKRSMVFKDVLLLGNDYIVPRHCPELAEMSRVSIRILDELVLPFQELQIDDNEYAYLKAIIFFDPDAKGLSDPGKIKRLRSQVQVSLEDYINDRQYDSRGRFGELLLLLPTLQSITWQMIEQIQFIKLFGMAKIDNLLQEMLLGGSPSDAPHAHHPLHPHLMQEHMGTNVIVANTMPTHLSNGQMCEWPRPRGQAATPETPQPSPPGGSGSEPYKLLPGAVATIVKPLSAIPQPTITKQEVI
Sequence of Nuclear receptor subfamily 4 group A member 2 (Homo sapiens) (P43354 whole entry, looked up): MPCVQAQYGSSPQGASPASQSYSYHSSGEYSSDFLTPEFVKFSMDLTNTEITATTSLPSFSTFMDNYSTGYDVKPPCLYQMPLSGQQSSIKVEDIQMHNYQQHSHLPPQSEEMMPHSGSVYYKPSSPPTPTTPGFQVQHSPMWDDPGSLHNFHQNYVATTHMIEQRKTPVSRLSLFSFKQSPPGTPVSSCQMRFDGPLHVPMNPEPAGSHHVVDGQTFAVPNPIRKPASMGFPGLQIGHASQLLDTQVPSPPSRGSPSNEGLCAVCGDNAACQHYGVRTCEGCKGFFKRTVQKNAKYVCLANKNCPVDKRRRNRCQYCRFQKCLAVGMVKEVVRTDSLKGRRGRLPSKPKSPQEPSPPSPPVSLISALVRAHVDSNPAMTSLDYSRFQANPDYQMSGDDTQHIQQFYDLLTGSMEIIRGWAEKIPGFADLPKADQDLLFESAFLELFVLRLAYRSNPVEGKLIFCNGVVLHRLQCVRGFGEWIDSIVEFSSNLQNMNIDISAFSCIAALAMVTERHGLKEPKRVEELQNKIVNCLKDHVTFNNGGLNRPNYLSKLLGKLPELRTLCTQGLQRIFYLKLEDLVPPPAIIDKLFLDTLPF

COc1nccnc1CC(C)C
not listed: [12] | [13] | [14] | [15] | [16] | [17] | [18]
inactive: all other assays above

CC(=O)OCc1ccccc1
not listed: [6] | [16] | [17] | [18]
inactive: all other assays above

c1ccc(-c2nc3ccccc3[nH]2)cc1
not listed: [6] | [12]
inactive: all other assays above

CCCCCCCCCCCCCC(=O)OC(C)C
not listed: [6] | [15] | [16] | [18]
inactive: all other assays above

CCCCCCCC(=O)OCC(COC(=O)CCCCCCC)OC(=O)CCCCCCC
not listed: [6] | [14] | [15]
inactive: all other assays above

Cc1ccc(S(=O)(=O)N=C=O)cc1
not listed: [9] | [12] | [15] | [16] | [17]
inactive: all other assays above

COC(C=C(C)CCC=C(C)C)OC
active: [4] 76.7 µM
not listed: [6] | [9] | [10] | [11] | [14] | [17]
inactive: all other assays above

CC(C)c1cc(C(C)C)cc(C(C)C)c1
active: [1] 169 µM | [4] 100 µM | [5] 58.9 µM | [18] 7.9 µM | [11] 176 µM
not listed: [6] | [8] | [10] | [14] | [16]
inactive: all other assays above

CC(=O)c1ccccc1O
not listed: [6] | [8] | [10] | [13] | [14] | [15] | [18]
inactive: all other assays above
